Broadly, the AC50 is the midpoint of the concentration-response curve, whichever way the signal moves. Broadly, the IC50 is the concentration needed to halve the response being measured.

We go through six compounds from PubChem BioAssay.

The structures appear in SMILES notation. Inconclusive results are not listed. The source made the active and inactive calls. Unless noted, no cut-off is given here; in the data, nearly all actives have AC50 up to about 30 µM.

A short description of experiment [1]: viability loss in pontine glioma line – cell-based, SU-DIPG-XIII, MIPE4.0, CellTiter-Glo, qHTS, dose response (AID 1347061; cut-off not given, nearly all actives have AC50 up to about 37 µM;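 note: cells exposed to compound for 48 hours before readout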). Particulars: CellTiter-Glo ATP luminescence.
Experiment [2] is described as follows: viability loss in pontine glioma line – cell-based, JHH-DIPG-1, MIPE4.0, CellTiter-Glo, qHTS, dose response (AID 1347062; cut-off not given, nearly all actives have AC50 up to about 27 µM;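 for AC50: cells exposed to compound for two days before readout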). Particulars: JHH-DIPG-1 viability, CellTiter-Glo ATP luminescence. For orientation: In ATP-based viability assays light output follows the ATP content of the culture.
A short description of experiment [3]: viability loss in pontine glioma line – cell-based, SU-DIPG-IV, MIPE4.0, CellTiter-Glo, qHTS, dose response (AID 1347063).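 Note: compound exposure lasted 48 hours before the viability readout.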 Conditions: CellTiter-Glo ATP luminescence.
The nature of experiment [4]: growth inhibition of DIPG cells – cell-based, MIPE4.0 library, CellTiter-Glo luminescence, qHTS (AID 1347066).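 Note: cells exposed to compound for 48 hours before readout.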 Particulars: SU-DIPG-VI viability, CellTiter-Glo ATP luminescence.
A short description of experiment [5]: growth inhibition of DIPG cells – cell-based, MIPE5.0 library, qHTS (AID 1347068; cut-off not given, nearly all actives have IC50 up to about 30 µM;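 for IC50: cells exposed to compound for 48 hours before viability readout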). Particulars: SU-DIPG-XXV viability. (In general: In qHTS, concentration-response curves come from the screen itself.)
Experiment [6] can be described thus: viability loss with induced miR-34 in A549 – imaging, A549 dox-inducible miR-34, nuclei and caspase counts, primary screen (AID 1347080;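 active = compounds whose cell count with miR-34 switched on is under 0.7 times the count with it off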). Conditions: A549 miR-34 inducible, Hoechst nuclei count, 48 h.
Experiment [7] is described as follows: galactose survival enhancers in mitochondrial complex I cybrids – cell-based, galactose medium, ATP luminescence, primary screen (AID 1645843;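 active = z-score of at least 1.8 in each of two replicates, scored against plate mean and spread of sample wells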;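 note: positive z means more ATP and so rescue of galactose-driven cybrid death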). Particulars: complex I mutant cybrid cells, 72 h, stronger effect = higher value.
The nature of experiment [8]: viability loss in pontine glioma line – cell-based, SU-DIPG-XIII, MIPE5.0, CellTiter-Glo, qHTS, dose response (AID 1347064; cut-off not given, nearly all actives have AC50 up to about 23 µM;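 for AC50: cells exposed to compound for 48 hours before the viability read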). Particulars: CellTiter-Glo ATP luminescence.
The nature of experiment [9]: viability loss in pontine glioma line – cell-based, SU-DIPG-XXV, MIPE5.0, CellTiter-Glo, qHTS, dose response (AID 1347065; cut-off not given, nearly all actives have AC50 up to about 26 µM;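 note: cells exposed to compound for 48 hours before ATP readout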). Conditions: CellTiter-Glo ATP luminescence.
Experiment [10] in a line: MELAS cybrid and Rieske KO viability enhancers – cell-based, MELAS cybrids, Rieske KO mouse fibroblasts, CellTiter-Glo, primary screen (AID 1508586;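 active = mean z-score across replicates of 1.96 or higher in either the MELAS or the Rieske mutant cell line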;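 note: z relative to plate mean and SD of compound and empty wells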). Particulars: low glucose.
Experiment [11] can be described thus: JHH-DIPG-1 glioma cell viability, MIPE5.0 library, CellTiter-Glo luminescence, qHTS (AID 1347067; cut-off not given, nearly all actives have AC50 up to about 26 µM;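 note: cells exposed to compound for 48 hours before readout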). Conditions: JHH-DIPG-1 glioma viability, CellTiter-Glo ATP luminescence.
Where [12] appears, read: measured here: relative caspase fold change +Dox/-Dox.
The mark [13] stands for this setting: measured here: total cells with miR-34 induction, stronger effect = lower value.
Where [14] appears, read: measured here: total cells without miR-34 induction.

`C[C@H]([C@H](O)CCC(C)(C)O)[C@H]1CC[C@@]2(O)C3=CC(=O)[C@@H]4C[C@@H](O)[C@@H](O)C[C@]4(C)[C@H]3CC[C@]12C`: the outcome in experiment [1], in experiment [2], in [3] and in experiment [4] was inactive.
In the case of `CC1(N2CCC(n3c([C@@H]4CCCNC4)nc4ccccc43)CC2)CCCCCCC1`, the compound was called inactive in experiment [1]. In [2], the AC50 was 14.8 µM (active). Besides, the IC50 in experiment [5] was 20.9 µM (active).
Turning to `COc1ccc2c(c1)[C@]13CCCCC1C(C2)N(C)CC3` (stereo not given in full), the compound was classed as inactive in experiment [2], in experiment [3] and in experiment [4]. Besides, the fold change in experiment [6] (stronger effect = lower value) was 0.884 (inactive); in experiment [6] (setting [12]) it was 1.91. For the same compound, the cell count was 7550 in experiment [6] (setting [13]) and 8540 in [6] (setting [14]). Besides, in experiment [7], the z-score was 0.055 (inactive).
Consider `C[C@](O)(COc1ccc(C#N)cc1)C(=O)Nc1ccc(C#N)c(C(F)(F)F)c1`, for which the result in experiment [2], in experiment [3], in experiment [8], in experiment [9], in experiment [4] and in [5] was inactive. For the same compound, the fold change in [6] (stronger effect = lower value) was 0.889 (inactive); in experiment [6] (setting [12]), 1.23. For the same compound, the results for the cell count in [6] (setting [13]) and in experiment [6] (setting [14]) were 6840 and 7700, respectively. Further, the z-score in experiment [10] (MELAS cybrid survival, CellTiter-Glo 48 h, stronger effect = higher value) was -0.434 (inactive); in experiment [10] (Rieske KO mouse fibroblast survival, CellTiter-Glo 72 h), 0.535.
On to `C=CCO/N=C(/C[C@H]1O[C@@H]2O[C@]3(C)CC[C@H]4[C@H](C)CC[C@@H]([C@H]1C)[C@@]24OO3)[C@H]1O[C@@H]2O[C@]3(C)CC[C@H]4[C@H](C)CC[C@@H]([C@H]1C)[C@@]24OO3`, for which the AC50 in experiment [3] is 0.209 µM (active).
With `COC[C@H]1OC(=O)c2coc3c2[C@@]1(C)C1=C(C3=O)[C@@H]2CC[C@H](O)[C@@]2(C)C[C@H]1OC(C)=O`, the AC50 is 16.6 µM (active) in [1]; 1.18 µM (active) in experiment [3]; 9.34 µM (active) in experiment [8]; 1.66 µM (active) in experiment [9]; 14.8 µM (active) in experiment [4]; 5.9 µM (active) in experiment [11]. Also, the call in experiment [5] was inactive.
